{"source": "paper PMC4081100", "about": "“A DNA-binding-site landscape and regulatory network analysis for NAC transcription factors in Arabidopsis thaliana”"}
{"target": "T1, GST-ATAF1 NAC domain (Arabidopsis thaliana, UniProt Q39013 7-158)", "T1 sequence": "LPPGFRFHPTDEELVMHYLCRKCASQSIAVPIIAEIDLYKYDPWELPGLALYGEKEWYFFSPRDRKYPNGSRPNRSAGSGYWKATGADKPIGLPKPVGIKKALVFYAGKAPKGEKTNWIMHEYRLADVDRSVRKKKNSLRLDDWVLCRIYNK", "experiment": "universal protein binding microarray (PBM); high values mean tight binding", "conditions": "protein: recombinant; tags: GST; chain copies: 2; dsDNA, one strand shown", "how_it_was_run": "(§1)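 Protein amounts were determined by A280 or anti-GST western blot after glutathione–Sepharose 4B purification of GST-tagged proteins induced in cells, with zinc acetate included for zinc-finger proteins. Duplicate runs at 200 to 500 nM final were done on custom all-10-mer Agilent 4 × 180K arrays made double-stranded by primer extension. The normalised enrichment score (E-score) over gapped and ungapped 8-mers is the measure of binding.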", "units": {"binding signal": "E-score"}}
{"sequence": "GTTGACGA", "binding signal": 0.0784}
{"sequence": "AGTCAATG", "binding signal": 0.0527}
{"sequence": "TGACTGCA", "binding signal": 0.0918}
{"sequence": "CGTTTGAC", "binding signal": 0.0858}
{"sequence": "CAGTTGAC", "binding signal": 0.112}
{"sequence": "ACTTGACT", "binding signal": 0.186}
{"sequence": "TCGTCAAA", "binding signal": 0.0946}
{"sequence": "GAAAGTCA", "binding signal": 0.0574}
{"sequence": "GCAGTCAA", "binding signal": 0.0666}
{"sequence": "CTCGTCAA", "binding signal": 0.0515}
{"sequence": "GAAAAGTC", "binding signal": 0.137}
{"sequence": "AGGTTGAC", "binding signal": 0.13}
{"sequence": "GTTTGACA", "binding signal": 0.101}
{"sequence": "GAATTGAC", "binding signal": 0.092}
{"sequence": "GATTTGAC", "binding signal": 0.122}
{"sequence": "GACTTGAC", "binding signal": 0.199}
{"target": "T2, GST-ANAC092(1-285) full length (Arabidopsis thaliana, UniProt Q9FKA0 1-285)", "T2 sequence": "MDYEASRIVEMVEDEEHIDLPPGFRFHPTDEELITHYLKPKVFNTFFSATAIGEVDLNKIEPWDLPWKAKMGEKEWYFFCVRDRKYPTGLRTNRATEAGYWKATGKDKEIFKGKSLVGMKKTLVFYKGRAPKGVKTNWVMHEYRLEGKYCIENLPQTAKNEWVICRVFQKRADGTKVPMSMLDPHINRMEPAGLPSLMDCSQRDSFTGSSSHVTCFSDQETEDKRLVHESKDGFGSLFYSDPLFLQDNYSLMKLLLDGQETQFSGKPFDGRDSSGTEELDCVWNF", "experiment": "universal protein binding microarray (PBM); high values mean tight binding", "conditions": "protein: recombinant; tags: GST; chain copies: 2; dsDNA, one strand shown", "how_it_was_run": "as §1", "units": {"binding signal": "E-score"}}
{"sequence": "CCGTTGAC", "binding signal": 0.0578}
{"sequence": "GGAAGTCA", "binding signal": 0.0837}
{"sequence": "GGTCAAGA", "binding signal": 0.0594}
{"sequence": "ACTTGACT", "binding signal": 0.0808}
{"sequence": "GAAAGTCA", "binding signal": 0.0781}
{"sequence": "GAATTGAC", "binding signal": 0.0675}
{"sequence": "GACTTGAC", "binding signal": 0.0614}
{"target": "T3, GST-NAP(1-166) (Arabidopsis thaliana, UniProt O49255 1-166)", "T3 sequence": "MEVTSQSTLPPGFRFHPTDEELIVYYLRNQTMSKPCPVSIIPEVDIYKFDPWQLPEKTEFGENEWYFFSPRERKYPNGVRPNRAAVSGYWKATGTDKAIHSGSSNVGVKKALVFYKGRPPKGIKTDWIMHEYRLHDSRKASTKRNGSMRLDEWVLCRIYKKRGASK", "experiment": "universal protein binding microarray (PBM); transcription factors of Arabidopsis thaliana; high values mean tight binding", "conditions": "protein: recombinant; tags: GST; chain copies: 2; dsDNA, one strand shown", "how_it_was_run": "as §1", "units": {"binding signal": "E-score"}}
{"sequence": "CCGTTGAC", "binding signal": 0.126}
{"sequence": "GCGTTGAC", "binding signal": 0.116}
{"sequence": "CGTTGACC", "binding signal": 0.0594}
{"sequence": "CGTTTGAC", "binding signal": 0.0589}
{"sequence": "CAGTTGAC", "binding signal": 0.0525}
{"sequence": "GTGTCAAC", "binding signal": 0.0561}
{"sequence": "GCAGTCAA", "binding signal": 0.0815}
{"sequence": "CTCGTCAA", "binding signal": 0.0553}
{"sequence": "GAAAAGTC", "binding signal": 0.145}
